Screens: PubChem, The Scripps Research Institute Molecular Screening Center
Most compounds without a hit are left out; they make up all but 3.5% or so of the library.
GPR151 ag: activators of human GPR151, primary screen, cell-based, PathHunter beta-arrestin, luminescence | activation, % at 11.2 µM | 650,000 compounds, 1% hits | PathHunter beta-arrestin GPR151 cells | G-protein coupled receptor 151 (Homo sapiens), Q8TDV0; in the data active means activation above about 4.9%;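 further: 0% = median of compound wells and 100% = cells with positive control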
TEAD-YAP block: TEAD-YAP interaction inhibition, primary screen, TEAD-YAP interaction inhibitor project, luminescence, HEK-TIYL cells. 640,000 compounds, 1.4% hits. TEAD-Gal4/YAP UAS-luciferase luminescence. inhibition, % at 9.12 µM; in the data active means inhibition above about 32%;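 further: 0% = median of test compound wells and 100% = reference inhibitor wells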
FBW7 act: FBW7 E3 ligase activators, primary screen, biochemical, AlphaScreen, human | F-box/WD repeat-containing protein 7 (Homo sapiens), Q969H0 | AlphaScreen FBW7–phospho-cyclin E peptide binding, activator screen | normalized activity (activation), % at 26.1 µM | 650,000 compounds, 0.13% hits; in the data active means normalized activity above about 1.9%;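 further: purified mutant Fbw7 with reduced substrate affinity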
MITF primary: MITF inhibitors, primary screen, biochemical, AlphaScreen, human; 650,000 compounds, 0.91% hits; inhibition, % at 2.6 µM; AlphaScreen MITF homodimerization, bead proximity signal; Microphthalmia-associated transcription factor (Homo sapiens), O75030; AID 1259374, 2018; in the data active means inhibition above about 50%;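 further: 0% = vehicle wells with protein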
Target sequence (O75030 whole entry, looked up): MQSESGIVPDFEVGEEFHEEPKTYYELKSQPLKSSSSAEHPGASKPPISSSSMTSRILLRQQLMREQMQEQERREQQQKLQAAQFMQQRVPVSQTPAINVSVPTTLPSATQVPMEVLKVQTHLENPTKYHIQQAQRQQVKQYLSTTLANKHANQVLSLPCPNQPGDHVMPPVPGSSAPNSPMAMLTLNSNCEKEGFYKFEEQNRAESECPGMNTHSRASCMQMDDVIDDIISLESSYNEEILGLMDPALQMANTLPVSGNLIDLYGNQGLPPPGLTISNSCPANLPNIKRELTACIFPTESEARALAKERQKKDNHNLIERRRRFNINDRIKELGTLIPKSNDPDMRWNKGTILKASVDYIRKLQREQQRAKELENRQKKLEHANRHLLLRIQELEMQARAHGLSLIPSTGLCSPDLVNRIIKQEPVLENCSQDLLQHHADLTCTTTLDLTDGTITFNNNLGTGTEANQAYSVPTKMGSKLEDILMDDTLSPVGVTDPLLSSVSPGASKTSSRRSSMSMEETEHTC
Starred values were filed as active, the others as inactive; ! = not confirmed by another sample.

SMILES	GPR151 ag	TEAD-YAP block	FBW7 act	MITF primary
c1ccc(-c2cc(NCc3ccco3)nc(-c3ccccn3)n2)nc1	1.3	59.1*	-0.9	111.0*
FC(F)(F)c1cccc(CNc2nc(-c3ccc(N4CCOCC4)nc3)nc3c2ncn3-c2ccsc2)c1	-0.8	-2.3	-0.1	7.3
CCOC(=O)CCN(Cc1ccccc1Cl)S(=O)(=O)c1ccc(F)cc1	-1.0	-2.8	0.5	11.2
COCCCNCCOCCOc1c(Cl)cc(Cl)cc1Cl	0.4	-6.5	-0.2	35.5
COc1cc([N+](=O)[O-])cc2c1NC(c1ccc(C(=O)O)cc1)C1CC=CC21 (stereo unspecified)	-0.6	6.6	-0.5	75.2*
CCc1ccc2nc(N3CCC(C(=O)NC4CCCCC4)CC3)sc2c1	-1.2	70.0*	0.4	14.3
CCN(CC)c1ccc2cc(-c3nc4ccccc4s3)c(=O)oc2c1	-1.4	76.5*	0.0	-6.3
CC(C)N1C(=O)c2cccc3c(N4CCOCC4)ccc(c23)C1=O	-0.3	2.1	0.1	-15.6
CCN(CC)C(C(=O)NC1CCCC1)c1ccccc1 (stereo unspecified)	-0.7	3.4	0.0	2.5
Cc1ccc(CC(=O)Nc2nc3c(s2)CCCC3)cc1	-0.5	26.2	0.0	-9.1
COc1cc2nc(NCCCN3CCCCC3)n3nc(-c4cccnc4)nc3c2cc1OC	2.0	37.4*	0.3	16.3
CO/N=C(\CSc1ccccc1OC)c1sc2ncnn2c1C	2.6	-14.9	0.3	-4.6
Cc1sc2ncnc(N/N=C/c3ccc([N+](=O)[O-])o3)c2c1C	0.4	34.6*	-1.2	8.4
CC(C)c1nnc(C2CCN(C(=O)NCc3ccccc3)CC2)o1	-1.1	4.7	1.3	-1.5
CC1C(=O)NN=C1C(=O)N/N=C\C=C\c1ccccc1 (stereo unspecified)	0.2	-10.2	-0.3	11.3
O=C(Cc1ccccc1)Nn1c(SCC(=O)c2ccc(F)cc2)nc2ccccc2c1=O	-0.6	-7.7	-0.1	-7.1
CCn1c(C)nc2c(C)[n+](CC(=O)c3ccc(Br)cc3)ccc21	-0.8	38.1*	-0.1	-5.5
Clc1ccc(OCCCN2CCNCC2)c(Br)c1	0.3	-2.1	-0.1	39.2
O=C(CCCN1CC=C(n2c(=O)[nH]c3ccccc32)CC1)c1ccc(F)cc1	-0.5	-3.7	1.9*!	-0.2
CCc1c(C(=O)N2CCN(c3cccc(OC)c3)CC2)[nH]c(C)c1C(C)=O	-0.1	54.5*	0.1	7.7
CC(=O)Nc1cccc(NC(=O)c2cc3ccccc3oc2=O)c1	-1.9	45.5*	0.0	-9.4
CCCc1ccc(C2=NNC(=NC)SC2)cc1	-9.1	96.7*	-0.2	1.0
COc1cc(Nc2nc(Nc3nc4ccccc4n3C)nc3c2ncn3-c2ccccc2)cc(OC)c1OC	1.7	42.4*	0.1	-9.5
O=C(O)c1cccc(-c2cnn3c(N4CCC[C@H]4CO)ccnc23)c1	-5.6	100.8*	-0.2	18.4
COc1cc(OC)cc(C(=O)N2CCN(c3cc(Cl)ccc3C)CC2)c1	-0.5	53.9*	0.1	12.4
SMILES	GPR151 ag	TEAD-YAP block	FBW7 act	MITF primary
c1cncc(Nc2nc(Nc3ccc(N4CCOCC4)cc3)c3[nH]cnc3n2)c1	1.0	36.6*	-0.1	2.6
Cc1ccc(S(=O)(=O)N2CCN(Cc3ccc(Cl)cc3)CC2)cc1	0.6	-6.7	-0.1	-8.4
Cc1nc(C)c(CC(=O)Nc2nc3c(s2)CCCC3)s1	0.0	40.4*	0.0	3.7
NS(=O)(=O)c1cc(C(=O)NCCOc2ccc(Cl)cc2)c(Cl)cc1Cl	-0.7	36.7*	-0.2	-6.5
CCn1c2cc(C)oc2c2cnn(C(C)C(=O)N3CCC(O)(c4ccncc4)CC3)c(=O)c21 (stereo unspecified)	-0.2	-10.4	-0.1	1.1
COc1cc(NC(=O)c2cccc(-c3cccc(N)c3)n2)cc(OC)c1OC	2.8	34.1*	0.0	-0.6
CCN(CC)C(=O)C1CCCN(Cc2ccc(C)o2)C1 (stereo unspecified)	0.4	14.6	-0.1	38.9
COCCn1c(=S)[nH]c2cc(Cl)ccc2c1=O	2.3	4.0	-0.2	9.2
CC(=O)N1CCSc2cc(S(=O)(=O)NCCCc3ccccc3)ccc21	1.8	34.8*	0.5	8.8
CC(C)N(Cc1nc(-c2ccccc2)no1)S(=O)(=O)c1ccc([N+](=O)[O-])cc1	0.0	-5.4	0.0	-4.1
COc1ccc(C)cc1-n1nnnc1SCC(=O)c1[nH]c(C)c(C(C)=O)c1C	0.0	32.7*	-0.1	11.6
